# Data published in publication PMC8384837, “Expanding the binding specificity for RNA recognition by a PUF domain”.
# Positions count from the first letter of the chain named.
# Key:
# Assay in all cases: yeast three-hybrid, YBZ-1, SC-Leu-His + 0.5 mM 3-AT, 4 days
# Settings in all cases: tags: N-Gal4 AD-HA kept; label: inside an RPR1-promoter hybrid RNA with tandem MS2 sites; ssRNA
# [1] = molecular target: PUM1 PUF domain R5-WHG (Homo sapiens, UniProt Q14671 828-1176, C1007W;R1008H;Q1011G)
# Method in brief: (§1)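 Matching RNA elements and Pumilio-1 PUF domain libraries, randomized at the three base-contacting residues of every repeat, were co-expressed from a centromeric plasmid in strain YBZ-1 (LexA–MS2 coat fusion, HIS3 reporter). The repeat regions were PCR-amplified and Illumina-sequenced from cells grown four days on SC-Leu (input) or SC-Leu-His + 0.5 mM 3-AT (selection). The interaction score is the log change in variant frequency from input to selection. It is computed in log2, with a pseudocount of 1 for absent variants.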
# [2] = molecular target: PUM1 PUF domain R3-GRA (Homo sapiens, UniProt Q14671 828-1176, C935G;Q939A)
# Method in brief: as §1
# [3] = molecular target: PUM1 PUF domain R7-RRY (Homo sapiens, UniProt Q14671 828-1176, S1079R;N1080R;E1083Y)
# Method in brief: as §1
# [4] = molecular target: PUM1 PUF domain R8-CHK (Homo sapiens, UniProt Q14671 828-1176, N1122C;Y1123H;Q1126K)
# Method in brief: as §1
# [5] = molecular target: PUM1 PUF domain R7-IMR (Homo sapiens, UniProt Q14671 828-1176, S1079I;N1080M;E1083R)
# Method in brief: as §1
# [6] = molecular target: PUM1 PUF domain R8-NYP (Homo sapiens, UniProt Q14671 828-1176, Q1126P)
# Method in brief: as §1
# [7] = molecular target: PUM1 PUF domain R5-GRH (Homo sapiens, UniProt Q14671 828-1176, C1007G;Q1011H)
# Method in brief: as §1
# [8] = molecular target: T1, PUM1 PUF domain R6-MFR (Homo sapiens, UniProt Q14671 828-1176, N1043M;Y1044F;Q1047R)
# T1 sequence: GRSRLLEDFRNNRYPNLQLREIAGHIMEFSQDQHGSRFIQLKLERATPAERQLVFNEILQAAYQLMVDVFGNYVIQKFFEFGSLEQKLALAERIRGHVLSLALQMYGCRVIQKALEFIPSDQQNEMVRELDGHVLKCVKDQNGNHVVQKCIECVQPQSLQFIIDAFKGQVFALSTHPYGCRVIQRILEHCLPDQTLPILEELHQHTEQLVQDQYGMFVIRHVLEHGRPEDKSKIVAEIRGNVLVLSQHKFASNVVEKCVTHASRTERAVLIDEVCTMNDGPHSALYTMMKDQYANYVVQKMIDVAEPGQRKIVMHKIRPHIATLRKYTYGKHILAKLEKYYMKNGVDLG
# Method in brief: as §1
# [9] = molecular target: T2, PUM1 PUF domain R6-NYL (Homo sapiens, UniProt Q14671 828-1176, Q1047L)
# T2 sequence: T1 sequence with M216N, F217Y, R220L
# Method in brief: as §1
# [10] = molecular target: T3, PUM1 PUF domain R6-LWS (Homo sapiens, UniProt Q14671 828-1176, N1043L;Y1044W;Q1047S)
# T3 sequence: T1 sequence with M216L, F217W, R220S
# Method in brief: as §1
# [11] = molecular target: PUM1 PUF domain R3-TFL (Homo sapiens, UniProt Q14671 828-1176, C935T;R936F;Q939L)
# Method in brief: as §1
# [12] = molecular target: PUM1 PUF domain R3-PWV (Homo sapiens, UniProt Q14671 828-1176, C935P;R936W;Q939V)
# Method in brief: as §1
# [13] = molecular target: PUM1 PUF domain R3-SNP (Homo sapiens, UniProt Q14671 828-1176, C935S;R936N;Q939P)
# Method in brief: as §1
# [14] = molecular target: PUM1 PUF domain R5-SRI (Homo sapiens, UniProt Q14671 828-1176, C1007S;Q1011I)
# Method in brief: as §1
# [15] = molecular target: T4, PUM1 PUF domain R6-SFA (Homo sapiens, UniProt Q14671 828-1176, N1043S;Y1044F;Q1047A)
# T4 sequence: T1 sequence with M216S, R220A
# Method in brief: as §1
# [16] = molecular target: T5, PUM1 PUF domain R6-IFL (Homo sapiens, UniProt Q14671 828-1176, N1043I;Y1044F;Q1047L)
# T5 sequence: T1 sequence with M216I, R220L
# Method in brief: as §1
# [17] = molecular target: PUM1 PUF domain R4-PWT (Homo sapiens, UniProt Q14671 828-1176, N971P;H972W;Q975T)
# Method in brief: as §1
# [18] = molecular target: PUM1 PUF domain R1-KER (Homo sapiens, UniProt Q14671 828-1176, S863K;R864E;Q867R)
# Method in brief: as §1
# [19] = molecular target: PUM1 PUF domain R3-RCA (Homo sapiens, UniProt Q14671 828-1176, C935R;R936C;Q939A)
# Method in brief: as §1
# [20] = molecular target: PUM1 PUF domain R5-DIR (Homo sapiens, UniProt Q14671 828-1176, C1007D;R1008I;Q1011R)
# Method in brief: as §1
sequence,measurement,setting,value
GGCUAGAACUAGUGGAUCCCCCGGCGCCCGGCGGCUCGAGCCCGGGUAAGUGUGAAUAGUCUGCAUGCCGCCGGGCGCCAUGCCUGCAGGUCGACUCUAGAAAACAUG,binding signal,[1],2.58 log2 enrichment (interaction score)
GGCUAGAACUAGUGGAUCCCCCGGCGCCCGGCGGCUCGAGCCCGGGUAAGUGUAAGUAGUCUGCAUGCCGCCGGGCGCCAUGCCUGCAGGUCGACUCUAGAAAACAUG,binding signal,[2],1.12 log2 enrichment (interaction score)
GGCUAGAACUAGUGGAUCCCCCGGCGCCCGGCGGCUCGAGCCCGGGUAAGUCUAAAUAGUCUGCAUGCCGCCGGGCGCCAUGCCUGCAGGUCGACUCUAGAAAACAUG,binding signal,[3],3.51 log2 enrichment (interaction score)
GGCUAGAACUAGUGGAUCCCCCGGCGCCCGGCGGCUCGAGCCCGGGUAAGCGUAAAUAGUCUGCAUGCCGCCGGGCGCCAUGCCUGCAGGUCGACUCUAGAAAACAUG,binding signal,[4],3.49 log2 enrichment (interaction score)
GGCUAGAACUAGUGGAUCCCCCGGCGCCCGGCGGCUCGAGCCCGGGUAAGUUUAAAUAGUCUGCAUGCCGCCGGGCGCCAUGCCUGCAGGUCGACUCUAGAAAACAUG,binding signal,[5],2.21 log2 enrichment (interaction score)
same,binding signal,[3],3.87 log2 enrichment (interaction score)
GGCUAGAACUAGUGGAUCCCCCGGCGCCCGGCGGCUCGAGCCCGGGUAAGUGUAAAUAGUCUGCAUGCCGCCGGGCGCCAUGCCUGCAGGUCGACUCUAGAAAACAUG,binding signal,[2],2.35 log2 enrichment (interaction score)
same,binding signal,[6],3.16 log2 enrichment (interaction score)
same,binding signal,[7],3.97 log2 enrichment (interaction score)
same,binding signal,[8],6.1 log2 enrichment (interaction score)
same,binding signal,[9],5.52 log2 enrichment (interaction score)
same,binding signal,[10],6 log2 enrichment (interaction score)
same,binding signal,[11],2.81 log2 enrichment (interaction score)
same,binding signal,[12],3.63 log2 enrichment (interaction score)
same,binding signal,[13],2.72 log2 enrichment (interaction score)
same,binding signal,[14],2.73 log2 enrichment (interaction score)
same,binding signal,[15],3.38 log2 enrichment (interaction score)
GGCUAGAACUAGUGGAUCCCCCGGCGCCCGGCGGCUCGAGCCCGGGUAAGUGUUAAUAGUCUGCAUGCCGCCGGGCGCCAUGCCUGCAGGUCGACUCUAGAAAACAUG,binding signal,[1],4.56 log2 enrichment (interaction score)
same,binding signal,[7],4.85 log2 enrichment (interaction score)
GGCUAGAACUAGUGGAUCCCCCGGCGCCCGGCGGCUCGAGCCCGGGUAAGUGAAAAUAGUCUGCAUGCCGCCGGGCGCCAUGCCUGCAGGUCGACUCUAGAAAACAUG,binding signal,[10],4.85 log2 enrichment (interaction score)
same,binding signal,[16],7.28 log2 enrichment (interaction score)
GGCUAGAACUAGUGGAUCCCCCGGCGCCCGGCGGCUCGAGCCCGGGUAAGUGUACAUAGUCUGCAUGCCGCCGGGCGCCAUGCCUGCAGGUCGACUCUAGAAAACAUG,binding signal,[17],5.24 log2 enrichment (interaction score)
GGCUAGAACUAGUGGAUCCCCCGGCGCCCGGCGGCUCGAGCCCGGGUAAGUGUAAAUUGUCUGCAUGCCGCCGGGCGCCAUGCCUGCAGGUCGACUCUAGAAAACAUG,binding signal,[18],3.72 log2 enrichment (interaction score)
GGCUAGAACUAGUGGAUCCCCCGGCGCCCGGCGGCUCGAGCCCGGGUAAGUGUAAUUAGUCUGCAUGCCGCCGGGCGCCAUGCCUGCAGGUCGACUCUAGAAAACAUG,binding signal,[2],0.97 log2 enrichment (interaction score)
same,binding signal,[19],3.42 log2 enrichment (interaction score)
GGCUAGAACUAGUGGAUCCCCCGGCGCCCGGCGGCUCGAGCCCGGGUAAGUGUCAAUAGUCUGCAUGCCGCCGGGCGCCAUGCCUGCAGGUCGACUCUAGAAAACAUG,binding signal,[1],2.14 log2 enrichment (interaction score)
same,binding signal,[7],2.47 log2 enrichment (interaction score)
same,binding signal,[20],3.11 log2 enrichment (interaction score)
